Source: PubChem BioAssay (NCATS)
Records with an inconclusive call do not appear. Activity calls are given as the source filed them. The call rests on the fitted dose curve; in most records, active means well fitted inhibition curve with a large enough effect; inconclusive means small, poorly fitted or top-dose-only effect; inactive means flat fitted curve, though single readings scatter.

Experiments:
Experiment in all cases: qHTS profiling for inhibitors of Plasmodium falciparum proliferation (AID 504749); further: nearly all actives have a fitted effect of over 60% in size
Settings in all cases: P. falciparum in erythrocytes, SYBR Green DNA, 72 h; series mostly up to 28.7 µM
[1] = system: CP247
Outline: (§1)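 Quantitative HTS: compounds pinned into medium, infected erythrocytes added (0.3% parasitemia, 2.5% hematocrit), 72 h culture at 37 C under 5% CO2. Saponin/Triton lysis with SYBR Green I, overnight RT, then fluorescence read.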

[2] = system: CP250
Outline: as §1

[3] = system: CP252
Outline: as §1

[4] = system: CP256
Outline: as §1

[5] = system: CP260
Outline: as §1

[6] = system: CP262
Outline: as §1

[7] = system: CP265
Outline: as §1

[8] = system: CP266
Outline: as §1

[9] = system: CP268
Outline: as §1

[10] = system: CP269
Outline: as §1

Measured: Potency
Potency means the concentration at half of the fitted maximal effect.

O=C(O)CO.[NH2-].[NH2-].[Pt+2]
inactive: all assays above

C[C@H]1C[C@@H]2[C@@H]([C@@H](O)C[C@@]3(C)[C@H]2CC[C@]3(O)C(=O)CO)[C@@]2(C)C=CC(=O)C=C12
inactive: all assays above

O=c1[nH]c(=O)n(C2CCCO2)cc1F (stereo unspecified)
inactive: all assays above

Nc1ccc(S(=O)(=O)Nc2ncccn2)cc1
inactive: all assays above

CC[C@H]1CN2CCc3cc(OC)c(OC)cc3[C@H]2C[C@@H]1C[C@@H]1NCCc2cc(OC)c(OC)cc21
active: [1] 0.398 µM | [2] 0.316 µM | [3] 0.562 µM | [4] 0.355 µM | [5] 0.126 µM | [6] 0.757 µM | [7] 0.447 µM | [8] 0.675 µM | [9] 0.426 µM | [10] 0.301 µM

Nc1ccn([C@@H]2CS[C@H](CO)O2)c(=O)n1
inactive: all assays above

COc1cc(C(=O)NS(=O)(=O)c2ccccc2C)ccc1Cc1cn(C)c2ccc(NC(=O)OC3CCCC3)cc12
not listed: [1] | [10]
inactive: all other assays above

COC(=O)C[C@](O)(CCCC(C)(C)O)C(=O)O[C@@H]1C(OC)=C[C@]23CCCN2CCc2cc4c(cc2[C@H]13)OCO4
active: [1] 0.0178 µM | [2] 0.0282 µM | [3] 0.0316 µM | [4] 0.0316 µM | [5] 0.0282 µM | [6] 0.0338 µM | [7] 0.0316 µM | [9] 0.0379 µM | [10] 0.0338 µM

CC(C)(C)NC(=O)[C@H]1CN(Cc2cccnc2)CCN1C[C@@H](O)C[C@@H](Cc1ccccc1)C(=O)N[C@H]1c2ccccc2C[C@H]1O
active: [1] 11.2 µM | [3] 12.6 µM | [10] 13.5 µM
inactive: [6]

COc1c(N2C[C@@H]3CCCN[C@H]3C2)c(F)cc2c(=O)c(C(=O)O)cn(C3CC3)c12
not listed: [9]
inactive: all other assays above

CN1c2cc(O)c(N=NC(N)=O)cc2CC1S(=O)(=O)O (stereo unspecified)
inactive: all assays above

COC(=O)C1=C(C)NC(C)=C(C(=O)OCCN2CCN(C(c3ccccc3)c3ccccc3)CC2)C1c1cccc([N+](=O)[O-])c1 (stereo unspecified)
active: [1] 3.98 µM | [2] 4.47 µM | [3] 2.82 µM | [4] 3.55 µM | [5] 2.51 µM | [6] 4.78 µM | [8] 6.75 µM | [9] 4.78 µM | [10] 4.26 µM

CC=CC1=C(C(=O)O)N2C(=O)[C@H](NC(=O)[C@H](N)c3ccc(O)cc3)[C@@H]2SC1
inactive: all assays above

Nc1ccn([C@@H]2O[C@H](CO)[C@H](O)C2(F)F)c(=O)n1
active: [1] 1.41 µM | [2] 5.01 µM | [3] 3.55 µM | [4] 1.58 µM | [5] 3.98 µM | [6] 2.69 µM | [7] 3.98 µM | [8] 4.78 µM | [9] 6.01 µM | [10] 4.78 µM

CC1(C)O[C@@H]2C[C@@H]3[C@H]4C[C@@H](F)C5=CC(=O)C=C[C@]5(C)[C@@]4(F)[C@@H](O)C[C@]3(C)[C@]2(C(=O)CO)O1
not listed: [8] | [9] | [10]
inactive: all other assays above

CCC1=C[C@@H]2CN(C1)Cc1c([nH]c3ccccc13)[C@@](C(=O)OC)(c1cc3c(cc1OC)N(C)[C@@H]1[C@@](O)(C(=O)OC)[C@H](OC(C)=O)[C@]4(CC)C=CCN5CC[C@]31[C@@H]54)C2
active: [1] 3.55 µM | [2] 3.98 µM | [3] 2.82 µM | [4] 2 µM | [5] 2.82 µM | [6] 3.01 µM | [7] 2 µM | [8] 4.26 µM | [9] 3.38 µM | [10] 1.9 µM
